PGC1a acetyl inh = inhibitors of PGC1a acetylation signal, primary screen, cell-based, U2OS, AlphaScreen, inhibitor mode; AlphaScreen anti-acetyl-lysine; with virally co-expressed GCN5 acetyltransferase; inhibition, % at 15.6 µM; 0.17% of 350,000 active;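 active means every replicate shows inhibition of at least 40%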;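 further: 0% = neutral control wells and 100% = positive control wells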
miR-122 sensor = miR-122 Renilla sensor signal increase in Huh7, primary screen, miR-122 inhibitor project, cell-based, single point, plate reader. AID 602342, 2012. Huh7 miR-122 Renilla luciferase sensor, 48 h; neutral wells = 0, positive control = 100. activation (reporter increase), % at 12.5 µM. 0.3% of 340,000 active;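 active means mean replicate activation score at least 90 and every replicate individually at or above 90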;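 further: higher luciferase means less miR-122 activity so hits act as miR-122 inhibitors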
DENV2 CPE rescue = inhibitors of DENV2 cytopathic effect, primary screen, cell-based, plate reader, single concentration; DENV2-infected cells, cytopathic effect rescue; CPE inhibition, % at 9.99 µM; 1.7% of 350,000 active; AID 651640, 2012; in the data active means CPE inhibition above about 20%, passing the limit was not always enough; tested in BHK-21 cells;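 further: 0% = median of neutral control wells and 100% = median of positive control wells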
Statin myotox sup = suppressors of statin myotoxicity in C2C12 myotubes, primary screen, cell-based, single point, plate reader; C2C12 myotubes + simvastatin, ATP luminescence, 48 h; scaled: DMSO 0, geranylgeraniol control 100; rescue of ATP level, % at 7.49 µM; 0.78% of 330,000 active;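 active means mean ATP rescue above about 67%, or every replicate alone reaching that limit, limit read from the data, passing the limit was not always enough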;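 further: myotubes were challenged with 10 µM simvastatin during compound exposure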
PvdQ acylase = P. aeruginosa PvdQ acylase inhibitors, primary screen, biochemical, fluorescence, plate reader and imaging, single point; purified PvdQ acylase; inhibition, % at 10 µM; 0.063% of 340,000 active; AID 488965, 2010; in the data active means inhibition above about 30%, passing the limit was not always enough;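 further: 0% = vehicle neutral wells and 100% = reference inhibitor wells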
The depositor's hits bear a star; ? = inconclusive; . = no result given; [ ] = remark or other dose. Compounds with a hit are over-represented: about 2.2% of the library has one in this group of screens.

SMILES	PGC1a acetyl inh	miR-122 sensor	DENV2 CPE rescue	Statin myotox sup	PvdQ acylase
C[C@@H]1CCCCO[C@@H](CN(C)S(=O)(=O)c2ccc(F)cc2)[C@H](C)CN([C@H](C)CO)C(=O)c2cc(NS(=O)(=O)c3ccccc3)ccc2O1	-5	2[16.7 µM]	-3	-1	.
C[C@@H]1CN([C@@H](C)CO)C(=O)c2cc(NC(=O)Nc3ccc(F)cc3)ccc2O[C@@H](C)CCCCO[C@H]1CN(C)C(=O)c1ccccc1	2	3[16.7 µM]	-7	.	.
CN(C)C(=O)c1ccc(-c2ccc3c(c2)[C@@H]2[C@@H](CCN2C(=O)C2CCCCC2)[C@H](CO)N3C)cc1	-16	.	7	.	.
O=C(CC1CC1)N1CC2(C1)[C@@H](c1ccccc1)[C@@H](CO)N2CC1CCOCC1	2	.	2	.	.
CCCNC(=O)Cn1c(=O)n(CC(=O)N2CCCCC2)c(=O)c2sccc21	2	-3	1	3	3
Cc1cc(C(=O)COC(=O)C2=NNC(=O)CC2)c(C)n1-c1ccccc1	37	-5	5	141*	-12
CCOC(=O)Cn1c(=O)oc2cc(S(=O)(=O)NC3CCCc4ccccc43)ccc21 (centres undefined)	2	-6	27*	-9	-5
CCCC(=O)N1CC2(CCN(C)CC2)c2c(n(C)c3cc(OC)ccc23)[C@@H]1CO	-5	.	64*	.	.
CNC(=O)CC(=O)Nc1ccccc1C(=O)O	4	-2	.	105*	-14
O=C(NCC[C@@H]1CC[C@@H](NC(=O)Nc2cc(F)ccc2F)[C@@H](CO)O1)Nc1ccc(F)cc1	3	.	-8	-6	.
O=C1CN(Cc2ccc(F)cc2)C[C@H]2[C@@H](c3ccc(-c4cccnc4)cc3)[C@H](CO)N12	-4	.	24*	.	.
CCC1CN(S(=O)(=O)c2ccc3c(c2)NC(=O)CC(=O)N3)c2cc(Cl)ccc2O1 (centres undefined)	.	-1	23*	23	-1
COc1ccc(S(=O)(=O)N2c3cc(C)ccc3OCC2C(C)(C)C)cc1 (centres undefined)	-36	151*	.	-51	0
Cc1ccc(S(=O)(=O)Nc2ccc3c(c2)CC(=O)N([C@H](C)CO)C[C@H](C)[C@@H](CN(C)C(=O)Nc2cccc4ccccc24)O3)cc1	-11	8[16.7 µM]	96*	15	.
COc1ccc(CN(C)C[C@H]2OCCCC[C@@H](C)Oc3ccc(NS(=O)(=O)c4cn(C)cn4)cc3C(=O)N([C@H](C)CO)C[C@@H]2C)cc1	-9	11[16.7 µM]	52*	.	.
Clc1ccc2nc(C3CCCCC3)c(CC3CCCCC3)n2c1	-7	5	38*	-7	.
Cc1ccc2nc(SCC(=O)Nc3ccc(F)cc3)nc(=O)n2c1	76*	1	?	9	-14
Nc1cccc2nsnc12	2	0	0	9	-8
O=C(Nc1ccc(Cl)c([N+](=O)[O-])c1)C(NCCCO)c1ccccc1 (centres undefined)	.	226*	.	.	-1
COCC(C)NS(=O)(=O)c1ccc(C)cc1 (centres undefined)	-18	1	.	141*	2
C[C@@H]1CN([C@@H](C)CO)C(=O)c2cc(C#CCc3ccccc3)cnc2O[C@@H]1CN(C)C(=O)Cc1cccnc1	-4	6[16.7 µM]	-4	6	.
C[C@@H]1CN([C@@H](C)CO)C(=O)c2cc(NS(=O)(=O)c3cccs3)ccc2O[C@@H](C)CCCCO[C@@H]1CN(C)Cc1ccc(C(F)(F)F)cc1	-17	0[16.7 µM]	-1	116*	.
CN(Cc1ccc(Cl)c(Cl)c1)C(=O)C1CC(=O)N(c2ccc3c(c2)OCCO3)C1 (centres undefined)	3	1	30*	16	.
COc1ccc(CN(C)C[C@H]2OCCCC[C@H](C)Oc3ccc(NS(=O)(=O)c4cn(C)cn4)cc3C(=O)N([C@H](C)CO)C[C@@H]2C)cc1	-2	7[16.7 µM]	-6	.	.
C[C@@H]1CCCCO[C@H](CN(C)C(=O)NC2CCCCC2)[C@@H](C)CN([C@H](C)CO)C(=O)c2cc(NC(=O)NC3CCCCC3)ccc2O1	-5	-7[16.7 µM]	78*	.	.
SMILES	PGC1a acetyl inh	miR-122 sensor	DENV2 CPE rescue	Statin myotox sup	PvdQ acylase
COc1ccc(CNC(=O)C[C@@H]2C[C@H]3c4cc(NS(C)(=O)=O)ccc4O[C@H]3[C@@H](CO)O2)cc1	-11	5[16.7 µM]	1	0	.
COc1ccc2oc(=O)c(-c3nnc(NCc4ccco4)s3)cc2c1	-8	-3	.	103*	3
C/C=C(\C)C(=O)Nc1cccc(C2=NOC3(C2)C[C@@H](C(N)=O)N(C(=O)c2ccccc2C(=O)c2ccccc2)C3)c1 (some centres undefined)	.	.	23*	10	7
CC(C)NC(=O)N(C)C[C@@H]1Oc2ccc(NC(=O)Cn3cnnn3)cc2CC(=O)N([C@H](C)CO)C[C@@H]1C	-7	-2[16.7 µM]	-9	-30	.
C[C@@H]1CN([C@@H](C)CO)C(=O)c2cc(-c3cncnc3)cnc2O[C@@H]1CN(C)C(=O)Cc1ccccn1	8	0[16.7 µM]	10	0	.
CC/C=C/C(=O)N1CC2(CC(c3cccc(NC(=O)COc4ccc(Cl)cc4)c3)=NO2)C[C@H]1C(N)=O (some centres undefined)	.	-1	22*	9	1
COc1cccc(-c2ccc(CC[C@H]3O[C@H]4CC[C@H](CO)O[C@H]4C[C@@H]3NS(C)(=O)=O)cc2)c1	-11	.	?	.	.
CCc1c(C(=O)Nc2cc(C(=O)OC)ccc2C)csc1C	-6	-5	88*	7	-8
C[C@H]1CN([C@@H](C)CO)C(=O)c2cccc(NC(=O)CCCCCC(=O)Nc3ccccc3N)c2O[C@@H]1CN(C)C(=O)Nc1ccc2c(c1)OCO2	4	.	-2	.	.
O=c1[nH]nc(-c2ccc(NCCO)c([N+](=O)[O-])c2)c2ccccc12	12	-10	15	-7	-2
C[C@@H]1CCCCO[C@H](CN(C)S(=O)(=O)c2ccc(F)cc2)[C@@H](C)CN([C@H](C)CO)C(=O)c2cc(NS(=O)(=O)c3cn(C)cn3)ccc2O1	-2	0[16.7 µM]	23*	.	.
CN1C(=O)c2cc(NC(=O)C3CCCC3)ccc2OC[C@H]2O[C@H](CC(=O)NCCc3ccncc3)CC[C@@H]21	-13	.	29*	.	.
CC(=O)N1[C@@H]2c3ccc(-c4ccccc4)c(=O)n3C[C@@H]2[C@@H](CO)[C@@H]1C(=O)N1CCCCC1	.	.	8	1	.
O=C(COC(=O)c1cnccn1)c1ccc(Br)cc1	11	-11	.	-4	-4
O=S1(=O)CCOC[C@H](c2ccccc2)N1Cc1ccccc1	-1	13	5	2	2
COc1ccccc1CNC(=O)c1c(-c2ccccc2Cl)noc1C	-11	-3	-5	7	-12
C[C@H](CO)N1C[C@H](C)[C@H](CN(C)S(=O)(=O)c2cccs2)Oc2ncccc2C1=O	3	-17[16.7 µM]	37*	4	.
Nc1ccccc1Nc1cc(-c2ccccc2)nn1-c1cccc(Cl)c1	.	.	20*	.	-21
O=C(O)/C=C1\NC(=O)c2ccccc21	15	0	.	104*	-5
CC=Cc1ccc2n(c1=O)C[C@H]1[C@H](CO)[C@@H](C(=O)NCC)[C@@H]2N1C(=O)c1ccc(F)cc1 (mixture of isomers)	.	0[16.7 µM]	-3	-6	.

Screens from PubChem BioAssay.
